# Results published in publication PMC4336329 (PLoS ONE, 2015).
# Hit rate of the full screen: of about 310,000 compounds, about 2,200 (0.71%) showed an effect of 50% or more. Effects have a minus sign here. The sample holds strong results, similar compounds and a random draw of the others, so the mix is not that of the screen.
# Target: human ether-à-go-go-related gene (hERG) potassium channel (human, UniProt Q12809)
# Assay: primary screen, population patch clamp on CHO cells stably expressing hERG; higher = less effect of the substance
# human ether-à-go-go-related gene (hERG) potassium channel, sequence (Q12809 whole entry, looked up): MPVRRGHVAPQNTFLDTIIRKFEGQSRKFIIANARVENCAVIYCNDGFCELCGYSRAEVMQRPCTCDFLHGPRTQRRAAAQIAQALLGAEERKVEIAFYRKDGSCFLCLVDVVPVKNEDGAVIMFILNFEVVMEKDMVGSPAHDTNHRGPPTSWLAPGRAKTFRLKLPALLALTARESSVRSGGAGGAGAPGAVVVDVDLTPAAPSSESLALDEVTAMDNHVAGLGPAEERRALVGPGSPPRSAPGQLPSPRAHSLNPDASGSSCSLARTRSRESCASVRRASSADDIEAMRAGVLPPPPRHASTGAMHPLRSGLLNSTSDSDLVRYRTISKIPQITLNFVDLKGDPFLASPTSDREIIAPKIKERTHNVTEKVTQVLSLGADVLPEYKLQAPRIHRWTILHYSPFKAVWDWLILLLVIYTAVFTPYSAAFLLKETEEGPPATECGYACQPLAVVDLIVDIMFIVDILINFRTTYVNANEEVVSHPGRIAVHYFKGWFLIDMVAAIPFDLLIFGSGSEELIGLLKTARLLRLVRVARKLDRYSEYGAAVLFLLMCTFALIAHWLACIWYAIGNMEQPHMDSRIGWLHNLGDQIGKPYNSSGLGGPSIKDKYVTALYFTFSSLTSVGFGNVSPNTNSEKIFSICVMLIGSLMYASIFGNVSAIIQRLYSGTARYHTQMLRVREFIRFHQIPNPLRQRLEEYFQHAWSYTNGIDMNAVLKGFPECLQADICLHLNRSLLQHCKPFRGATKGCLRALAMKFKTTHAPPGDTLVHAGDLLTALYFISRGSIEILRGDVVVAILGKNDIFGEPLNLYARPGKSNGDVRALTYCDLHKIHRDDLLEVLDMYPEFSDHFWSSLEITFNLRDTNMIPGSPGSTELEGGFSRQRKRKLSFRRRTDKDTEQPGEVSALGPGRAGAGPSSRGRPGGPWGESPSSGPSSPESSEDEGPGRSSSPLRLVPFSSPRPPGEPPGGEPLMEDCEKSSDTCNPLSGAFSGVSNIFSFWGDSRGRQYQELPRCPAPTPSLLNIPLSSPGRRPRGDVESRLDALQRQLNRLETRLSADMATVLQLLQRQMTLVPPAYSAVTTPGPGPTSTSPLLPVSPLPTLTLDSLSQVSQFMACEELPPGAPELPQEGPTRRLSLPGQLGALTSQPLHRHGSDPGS
row,SMILES,"hERG current change (%, negative = inhibition) at 1uM [%]"
1,CN(C)C1=NC[C@H](Cc2ccccc2)N1CCCCc1ccccc1,-42.2
2,CC(=O)NC(C(=O)N1CCC(c2nc3ccccc3s2)CC1)C(C)C (stereo not drawn),8.96
3,O=C(Nc1nc2ccccc2n1CCN1CCCCC1)c1ccco1,-37.4
4,COc1ccc(CCNC(=O)c2ccc3c(c2)OCO3)cc1,11.4
5,CCOC(=O)c1cc(-c2ccc(Cl)cc2)nc2c1c(C)nn2CCC#N,10.9
6,COc1ccc(C(=O)CN2C(=O)NC(C)(c3ccccc3)C2=O)cc1OC (stereo not drawn),3.32
7,O=C(CSc1n[nH]c(=O)n1Cc1ccco1)Nc1ccccc1Cl,6.62
8,Cc1ccc2c(c1)NC(=O)C(CC(=O)NCCN(CC(C)C)CC(C)C)O2 (stereo not drawn),0.19
9,O=C(O)C1=C[C@@H](C2CC2)C[C@@H](OCCCCO)O1,10.7
10,Cc1cc(=O)n(C)c(=O)n1CCCCCCOc1ccc([N+](=O)[O-])cc1,-11.1
11,COc1ccc(C(=O)C2CCCN(Cc3c[nH]c4ccccc34)C2)c(OC)c1 (stereo not drawn),-58.8
12,COc1ccc(-n2c(NN)nc3sc4c(c3c2=O)CCCC4)cc1,-9.75
13,O=C(Nc1ccccc1)C1CC=CCC1C(=O)OCC1CCCO1 (stereo not drawn),-5.31
14,CCCCN(C)Cc1c(C)[nH]c2c(ccc3ccccc32)c1=O,-56.1
15,O=C(O)C1CCCN1C(=O)NC1CCCCC1 (stereo not drawn),17.1
16,CCc1noc(C)c1C(=O)Nc1sc(C(=O)N(C)C)c(C)c1C(=O)OC,-6.16
17,COc1ccc(-c2cc3ccccc3n2CC(O)CN2CCCCC2)cc1.O=C(O)C(=O)O (stereo not drawn),-74.6
18,CCN(CC)C(=O)CSc1nc2c(sc(=S)n2Cc2ccco2)c(=O)n1-c1ccccc1,5.26
19,COc1ccc(N2CCN(C(=O)c3cccc(Br)c3)CC2)c([N+](=O)[O-])c1,-85.9
20,N#Cc1ccc(CN2CCN(C(=O)CCNS(=O)(=O)c3ccc(F)c(Cl)c3)CC2)cc1,-29.3
21,CC(C)OP(=O)(OC(C)C)C(Nc1ccccc1)c1cccc([N+](=O)[O-])c1 (stereo not drawn),12
22,CCN1c2ccccc2-c2nc3ccccc3n2C1c1cccs1 (stereo not drawn),4.28

row,SMILES,"hERG current change (%, negative = inhibition) at 1uM [%]"
1,CCNc1nc2nc3ccc(C)cn3c(=O)c2cc1C(=O)NCC1CCCO1 (stereo not drawn),-31.2
2,CCOc1ccc(S(=O)(=O)NN=C2CCN(C(C)=O)CC2)cc1,2.55
3,CC[C@]12CCCN3CCc4c(n(c5ccccc45)[C@@](O)(C(=O)OC)C1)[C@@H]32,-85.4
4,CCOc1ccccc1NC(=O)CSc1nc2cccnc2n1C,5.84
5,O=C(NCc1ccco1)c1c2c(nc3ccccc13)CCC2,3.32
6,Cc1ccc(CN2CCN(Cc3ccc(-n4cccn4)cc3C)CC2CCO)cc1 (stereo not drawn),-83.8
7,O=C1NC(=O)C(CCc2ccncc2)(CCc2ccncc2)C(=O)N1CCc1ccccc1,-23.1
8,O=C(COc1ccc(Br)cc1)N1CCN(C2CCCC2)CC1,-42.1
9,Br.CC(C)Cc1ccc(C2=CSC3=NCCN23)cc1,-60.9
10,COc1ccc(C[C@H]2CN3C(=NC[C@@H]3C(C)C)N2CCNC(=O)CCC2CCCCC2)cc1,-86
11,O=C(NCC(c1ccco1)N1CCc2ccccc2C1)c1ccc([N+](=O)[O-])cc1 (stereo not drawn),-7.15
12,CN1CCN(c2ccc(CNS(=O)(=O)Cc3cccc(C(F)(F)F)c3)cc2)CC1,7.74
13,O=C(Cc1ccc([N+](=O)[O-])cc1)OCc1c(F)cccc1Cl,14.7
14,CC1(C)Cc2c(cnn2-c2cccc(F)c2)C(NC(=O)c2ccc(=O)[nH]n2)C1 (stereo not drawn),-61.7
15,CCOC(=O)C(C)(C)Sc1nc2c(cnn2-c2ccc(Cl)cc2)c(=O)[nH]1,4.97
16,COc1cc2cc(CN(CCN3CCCC3)C(=O)Nc3ccc(F)cc3)c(=O)[nH]c2cc1OC,3.06
17,O=C(NCCCn1ccnc1)c1cccc(Br)c1,6.56
18,CCCc1nc(NC(C)=O)c(C#N)c(-c2ccco2)c1CC,0.0807
19,N=c1c2c(-c3ccccc3)c(-c3ccccc3)oc2ncn1Cc1ccco1,9.94
20,COc1ccc(NC(=O)NCCCN2CCN(c3cc(C)ccc3C)CC2)cc1,-80.4
21,OCCOCCn1c(C2CCCN2c2nc(-c3ccc(F)cc3)cs2)nc2cc(Cl)c(Cl)cc21 (stereo not drawn),-0.144
22,OCCC1CN(Cc2cccc3nonc23)CCN1Cc1ccsc1 (stereo not drawn),-15.7

row,SMILES,"hERG current change (%, negative = inhibition) at 1uM [%]"
1,Cc1sc2ncn(CC(=O)N3CCC(C(N)=O)CC3)c(=O)c2c1S(=O)(=O)N1CCOCC1,10.1
2,CCOC(=O)C1(CCc2ccccc2)CCN(Cc2ccc(NC(C)=O)cc2)CC1,-72.5
3,Cc1ccc([N+](=O)[O-])cc1NC(=O)c1ccccc1,0.0028
4,Cc1cc(N2CCN(C)CC2)n2nc(-c3ccc(Cl)cc3)nc2n1,-67.2
5,COCCN(C(=O)CSc1nc2ccccc2c(=O)n1CC(C)C)c1c(N)n(Cc2ccccc2)c(=O)[nH]c1=O,11.8
6,Cc1cccc(-n2ncc3c(NC(C)C)ncnc32)c1,12.7
7,Cc1ccc(CN2CCC(c3cc(-c4ccc(Cl)cc4)n[nH]3)CC2)cc1,-78.1
8,CCC1CCCCN1CCCNC(=O)c1cn(C)c2ccc(S(=O)(=O)N(C)C3CCCCC3)cc2c1=O (stereo not drawn),-2.04
9,NNC(=O)c1cncn1-c1ccc(F)cc1,12.3
10,COCCNC(=O)COC(=O)c1cccnc1SC,12.8
11,CCn1c(SCC(=O)NC2CCS(=O)(=O)C2)nnc1-c1ccccc1 (stereo not drawn),6.72
12,COc1cccc(CNC(=O)c2cc(C3CC3)nc3c2cnn3C(C)C)c1,-0.644
13,CCOc1cc(CN2CCCC(CNC(=O)c3ccc(F)cc3)C2)ccc1OC (stereo not drawn),-17
14,Cc1ccc(S(=O)(=O)c2c(C)nn(-c3ccccc3)c2OC(=O)c2ccco2)cc1,5.81
15,Cc1ccc(S(=O)(=O)N(CC(O)CN2C(=O)NC(C)(C)C2=O)c2ccccc2)cc1 (stereo not drawn),-28.4
16,CC1CN(C(=O)c2c(Br)cnn2C)CC(C)O1 (stereo not drawn),4.32
17,CC(C)(C)C(=O)Nc1c(Cl)cccc1OC(F)(F)F,12.4
18,CCOc1ccc(CCNC(=O)CCc2nnc3ccc(N4CCOCC4)nn23)cc1OCC,7.73
19,Cc1cc2cc3c(cc2nc1SCC(=O)N1c2ccccc2CC1C)OCO3 (stereo not drawn),5.76
20,Cc1cccc(-c2ccc(NC(=O)C3CCN(CC4CC4)CC3)cc2)c1,-5.16
21,O=C(Nc1ccc(C(F)(F)F)cc1)c1csc(-c2ccncc2)n1,-2.94
22,O=C(CN1CCN(CC(=O)Nc2ccccc2Cl)CC1)Nc1ccc(F)c(F)c1,-74

row,SMILES,"hERG current change (%, negative = inhibition) at 1uM [%]"
1,CCCN1CCN(C(=O)c2oc3c(Cl)cccc3c2C)CC1,-0.0965
2,CCC(=O)c1ccccc1OCCN1CCN(CC)CC1.O=C(O)C(=O)O,-2.43
3,CN(C)CCCN(C(=O)c1ccco1)c1nc2ccc(F)cc2s1.Cl,-37.4
4,Cc1ccc(S(=O)(=O)N2c3ccccc3-c3c(ssc3=S)C2(C)C)cc1,-1.68
5,O=C(Nc1ccnn1C1CCN(CCCc2ccccc2)CC1)c1ccccc1,-70.9
6,CC(C)Cc1cc(CN2CCC(CO)(Cc3ccccc3)CC2)[nH]n1,-42.9
7,Cc1[nH]nc(NCCO)c1[N+](=O)[O-],-3.88
8,O=C(CN1CCN(C(=O)c2ccccc2)CC1)Nc1ccc(Cl)cc1F,-54.8
9,O=C(CCN1CCN(S(=O)(=O)c2ccc(Cl)cc2)CC1)Nc1ccccc1F,4.11
10,Cn1nccc1C(=O)N1CCN(c2ncccn2)CC1,9.95
11,CC(NCC(=O)Nc1ccccc1C(=O)NC1CC1)c1ccc(S(C)(=O)=O)cc1 (stereo not drawn),10.9
12,COCCn1c(SCC(=O)c2c(N)n(C3CC3)c(=O)[nH]c2=O)nnc1-c1ccc(Cl)cc1,13.5
13,CCSc1nnc(-c2ccc(OC)cc2)o1,3.96
14,COc1cccc(NC(=O)c2cc(-c3cccnc3)nc3c(Cl)cccc23)c1,7.59
15,OC1CCCN(CC(O)COC(c2ccccc2)c2ccccc2)C1 (stereo not drawn),1.02
16,COc1ccc(CCN2C(=O)CSC2=S)cc1OC,11.5
17,CCOC(=O)C1(CCOc2ccccc2)CCN(Cc2cc(OC)ccc2OC)CC1,-60.1
18,COc1ccc(NC(=O)CN2CCN(CC(=O)Nc3ccccc3F)CC2)c(OC)c1,-19.6
19,O=[N+]([O-])c1ccc(CN2CCOCCOCCOCC2)cc1,-20.5
20,CC(CCN1C(Nc2ccccc2)=NC[C@@H]1Cc1ccccc1)c1ccccc1 (stereo partly drawn),-52.7
21,O=C(N/C(=C\c1cccs1)C(=O)N1CCOCC1)c1ccco1,-2.36
